# This is a sample that favours compounds with a hit; in the whole collection about 4.1% have one here.
# hcDAF12 agonist = activates DAF-12 receptor from parasite H. contortus; hit rate 1.4% among 370,000; AID 652067; activation, % at 6.8 µM; HEK293 hcDAF-12 lit1-tk-luc reporter, luminescence; 0% DMSO, 100% Δ7-dafachronic acid;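 active = activation above the mean of all tested compounds plus 3 SD, cut at about 5.5% in these data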
# DAX1 inh-1 = inhibitors of DAX1 repression of SF-1 activated StAR promoter. inhibition, % at 6.8 µM. HEK293T StAR-luciferase reporter, SF-1/DAX-1 repression relief. hit rate 1.1% among 370,000. AID 652010;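 active = inhibition above the mean over all tested compounds plus 3 SD, cut at about 3.6% in these data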;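 also: higher inhibition means more luminescence from relief of DAX-1 repression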
# ssDAF-12 act = activates DAF-12 receptor from parasite S. stercoralis. hit rate 1% among 370,000. activation, % at 6.8 µM. HEK293 ssDAF-12/GRIP1 lit1-tk-luc reporter, luminescence; % of 3 µM dafachronic acid response;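 active = activation above the mean over all tested compounds plus 3 SD, cut at about 0.9% in these data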
# hgDAF-12 ag = agonists of H. glycines DAF-12 nuclear receptor | HEK293 GAL4-hgDAF12 UAS-luciferase reporter, agonist luminescence; normalized to butyrate control | activation, % at 6.8 µM | hit rate 1.8% among 370,000 | AID 687014;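 active = activation above a cutoff set at the mean of all screened compounds plus 3 SD, cut at about 10% in these data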
# DAX1 inh-2 = inhibits human nuclear receptor DAX1; P51843; HEK293 Gal4-DAX1 luciferase reporter, luminescence; inhibition, % at 6.75 µM; hit rate 0.99% among 340,000;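 active = inhibition above the mean over all tested compounds plus 3 SD, cut at about 4.2% in these data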;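 also: inhibition shows as a rise in luminescence from relieved DAX1 repression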
# Target sequence (P51843 207-470 limits assumed): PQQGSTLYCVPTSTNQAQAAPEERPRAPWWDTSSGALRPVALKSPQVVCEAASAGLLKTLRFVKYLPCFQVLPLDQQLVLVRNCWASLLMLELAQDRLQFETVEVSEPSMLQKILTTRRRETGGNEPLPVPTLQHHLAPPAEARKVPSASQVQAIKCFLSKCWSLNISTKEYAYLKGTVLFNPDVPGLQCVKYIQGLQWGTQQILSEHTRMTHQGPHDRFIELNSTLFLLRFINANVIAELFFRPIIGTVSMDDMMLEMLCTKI
# Hits are given with their value; n = inactive; x = no result shown; ! = not active in a repeat.
SMILES,hcDAF12 agonist,DAX1 inh-1,ssDAF-12 act,hgDAF-12 ag,DAX1 inh-2
CC(=O)OCCCN1C(=O)CCC12CCC(C)CC2 (stereo not drawn),n,n,n,n,x
COc1ccccc1-c1nc(COc2ccc(Cl)cc2Cl)no1,n,n,n,n,4.6
COCCNC(=O)C1(C)CCCN(C(=O)c2ccc(N(C)C)cc2)C1 (stereo not drawn),n,n,n,n,x
CCc1ccc(NC(=O)c2cc(C)no2)cc1,n,n,n,n,4.4
C/C(=N\NC(=O)c1ccccc1OCCOc1ccccc1)c1ccccc1F,n,n,n,n,n
COc1ccc(C2CC(c3ccccc3C)n3nc(N)nc3N2)cc1 (stereo not drawn),n,n,n,n,5.1
Cc1ccc(CSc2ncn(-c3ccccc3)n2)cc1,n,n,n,n,4.2
CCN(CC)c1ccc(/C=N/NC(=O)Nc2ccccc2)cc1,n,n,n,10.9,n
CCOc1ccc(S(=O)(=O)/N=C(/Nc2ccc(OC)cc2)c2ccccc2)cc1,n,n,n,n,n
Cc1cc(SCCOc2ccccc2)nc(N)n1,n,n,n,n,5.1
Cc1cc(NC(=O)CSCC(=O)Nc2nc3ccc(F)cc3s2)no1,5.7,n,n,n,n
Cc1ccc2nc(SC(C)C(=O)N3CCCCC3)[nH]c2c1 (stereo not drawn),n,n,1.8,n,n
CN(C)/C=N/S(=O)(=O)c1ccc(Cl)cc1,n,n,n,n,4.4
Cc1ccc(CNC(=O)CCS(=O)(=O)c2ccc3nc(C)sc3c2)cc1,n,n,n,n,n
CCN(CC)c1ccc(/C=N\NC(N)=O)cc1,n,n,n,n,n
COc1ccc(-c2c(C)nc3c(-c4ccsc4)cnn3c2N)cc1,n,n,n,n,5.2
Cc1cc(C=C2C(=O)c3ccccc3C2=O)c(C)n1C,n,n,n,n,n
c1ccc(-c2ccc3nnnn3n2)cc1,n,n,n,n,n
CCOC(=O)c1ccc2nc(C)c(C)nc2c1,5.6,n,n,n,n
Cc1c(Cc2ccccc2)c(=O)oc2c(C)c(OCc3nn[nH]n3)ccc12,n,n,n,n,5.3
Cc1csc(NC(=O)c2ccc(COc3ccccc3F)o2)n1,n,n,n,n,x
CC(C)(O)c1[nH]c2cc(F)ccc2c1C(C)(C)O,5.7,n,n,n,n
CCCC(=O)N1CCC1(C)C(=O)Nc1ccc(C)cc1 (stereo not drawn),n,n,n,n,x
CCOC(=O)Cn1cc(Cn2c3ccccc3c(=O)n2C(C)C)nn1,n,n,n,n,x
O=P1(NC2CCCC2)OCC2(CO1)COP(=O)(NC1CCCC1)OC2 (stereo not drawn),n,n,n,n,n
SMILES,hcDAF12 agonist,DAX1 inh-1,ssDAF-12 act,hgDAF-12 ag,DAX1 inh-2
N#CCCN(C(=O)COC(=O)C1CCN(S(=O)(=O)c2ccc3c(c2)OCCO3)CC1)c1ccccc1,n,n,n,n,n
CNS(=O)(=O)c1ccc(NC(=O)c2cnn3c(C(F)F)cc(-c4ccccc4)nc23)cc1,n,n,n,n,n
CC(=O)OC12CCCN(C1)/C(=C/c1ccccc1)C2 (stereo not drawn),n,n,n,n,x
CCOC(=O)c1csc(NC(=O)C2CCCN(S(=O)(=O)c3ccc(C)cc3)C2)n1 (stereo not drawn),n,n,n,n,x
COc1ccc2nc(NC(=O)CSc3nc(C)cc(C)n3)sc2c1,n,n,n,n,n
CC1(C)Cc2c(sc(NC(=O)Nc3ccccc3)c2C(N)=O)CO1,n,n,n,11,5.1
Nc1ccc2c(c1)C(=O)c1ccccc1-2,n,n,n,n,6.1
CC(=O)N1CCC(=NNc2nc3ccccc3s2)CC1,6.5,n,n,n,n
COC(=O)CSCc1nc2ccccc2[nH]c1=O,5.6,n,n,n,n
Cc1ccc(-n2c(SCC(=O)Nc3ccccc3-c3ccccc3)nnc2-c2cccnc2)cc1,n,n,n,n,x
CCN1CCN(C(=O)C2=CC(c3ccc(C)cc3)=NS(=O)(=O)N2C)CC1,n,n,n,n,4.5
O=C(N/N=C1/CC2C=CCC12)c1ccco1 (stereo not drawn),n,n,1.0,11,n
CCN(CC)c1ccc(/C=N/NC(=O)OC(C)(C)C)cc1,n,n,n,n,4.9
CCC(=O)N(C)CCc1cc2c(c(OC)c1/C=N/NC(=O)c1ccncc1)OCO2,n,n,n,n,4.2
Cc1cccc(Nc2ncnc3c2cnn3C)c1,n,n,n,n,n
O=C(CSc1nnc(SCc2ccccc2Cl)s1)N/N=C/c1c[nH]c2ccccc12,6.4,n,n,n,n
COc1ccc(-c2cc(C(=O)O)c3ccccc3n2)c(OC)c1,n,n,n,n,n
CN(C(=O)COC(=O)c1cc(S(=O)(=O)N2CCCCC2)ccc1Cl)c1ccccc1,n,n,n,n,n
Cc1ccnc(NC(=O)C2CC(=O)N(Cc3ccccc3)C2)c1 (stereo not drawn),n,4.3,n,n,n
CCOc1cc(OCC)cc(C(=O)N2CCC[C@@H]2C(=O)N2CCC[C@@H]2C(=O)NCc2ccccc2Cl)c1,n,n,1.0,n,x
O=C(CCCCCN1C(=O)C2C3C=CC(C3)C2C1=O)N1CCN(c2ncccn2)CC1 (stereo not drawn),n,n,n,n,x
COc1ccc2nc(SCC(=O)N3CCNC3=O)[nH]c2c1,n,n,n,11,n
O=C(CCCOc1ccccc1)Nc1nc2ccccc2[nH]1,n,n,n,11.8,n
N#Cc1ccccc1NC(=O)CN1C(=O)NC2(CCCC2)C1=O,n,n,n,n,4.7
Cc1nnc(SCC(=O)Nc2ccc(Cl)cn2)n1Cc1ccccc1,n,n,n,n,6.0
SMILES,hcDAF12 agonist,DAX1 inh-1,ssDAF-12 act,hgDAF-12 ag,DAX1 inh-2
CCCOc1ccc(-c2c(C(=O)N/N=C/c3ccccc3)nnn2-c2nonc2N)cc1,n,n,2.4,n,n
Cn1c(-c2nnn(-c3ccc(F)cc3)n2)cc2ccccc21,12,n,n,n,x
COc1ccc(N2c3ccccc3CN(Cc3ccccc3)[C@@H](C)[C@H]2Cc2cccnc2)cc1,n,n,n,n,n
CC(C)C(NS(=O)(=O)c1ccc2c(c1)oc(=O)n2C)C(=O)N1CCN(c2ccccc2F)CC1 (stereo not drawn),n,n,n,n,4.8
C=CC(=O)NC1CCCCN(C(C)C)C1=O (stereo not drawn),n,n,n,n,x
Cc1nonc1C(=O)N/N=C/c1ccc(O)c(O)c1,n,n,n,n,n
S=C(c1ccc(-c2ccc(Br)cc2)o1)N1CCCCC1,n,n,n,n,n
Cc1ccc(S(=O)(=O)NC(=NCC(=O)O)c2ccccc2)cc1,n,n,1.1,n,n
COc1ccc(N=Cc2nc(-c3ccccc3)oc2OC(=O)c2ccccc2)cc1,n,3.7,n,12,n
O=C(O)/C=C/C(=O)NNc1ncnc2ccccc12,n,n,n,n,n
COc1ccc(NC(=S)Nc2cccc(C)n2)cc1,n,n,n,n,x
